Test results: PubChem BioAssay (Tox21)
Results filed as inconclusive are left out. Values without a mark were called inactive. Activity calls are given as the source filed them. The call rests on the fitted dose curve; in most records, active means well fitted cell-killing curve with a large enough effect in the repeat runs; inconclusive means weak or mixed curves, or effect the other way; inactive means no such curve, though single readings can be large or run the other way.

test: qHTS assay for identifying genotoxic compounds that show differential cytotoxicity against isogenic chicken DT40 cell lines with known DNA damage response pathways - wild type cell line (AID 743012); conditions: DT40 wild type chicken cells viability, CellTiter-Glo, 40 h; series mostly up to 68.4 µM; activity change, negative = cytotoxicity: at the top concentration; further: nearly all actives have a fitted effect of over 60% in size
Procedure, shortened: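 Viability by ATP luminescence (CellTiter-Glo, 30 min RT) after 40 h compound treatment at 37 C/5% CO2, using 300 parental DNA repair-proficient DT40 cells per well.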
On the % scale 0 is the no-effect control and ±100 the full control effect; potency means the concentration at half of the fitted maximal effect.

First: C[C@@H]1CN(c2c(F)c(N)c3c(=O)c(C(=O)O)cn(C4CC4)c3c2F)C[C@H](C)N1
Second: Cc1nnc(SCC2=C(C(=O)O)N3C(=O)[C@@H](NC(=O)Cn4cnnn4)[C@H]3SC2)s1
The “activity change, negative = cytotoxicity” value of the first is lower: -17.9% for the first, -0.0178% for the second.

Going from `CC1(C)C(=O)N(Cl)C(=O)N1Br` to `CN(CC1(C)CCCO1)S(=O)(=O)c1ccc(Cl)c(S(N)(=O)=O)c1` (stereo unspecified), the “activity change, negative = cytotoxicity” value rises from -19.4% to -12.4%.

Compared with `CCC/C=C/CO`, `CC/C=C\CCOC(=O)CCCCC` is lower in “activity change, negative = cytotoxicity” value: 15.4% for the first, 6.65% for the second.

Going from `CCOc1ccc(NC(N)=O)cc1` to `CCC(=O)Nc1ccc(O)cc1`, the “activity change, negative = cytotoxicity” value falls from 12.8% to -3.62%.

Going from `Clc1cccc(-c2cc(Cl)cc(Cl)c2)c1` to `CC1=NN(c2cc(Cl)c(S(=O)(=O)O)cc2Cl)C(=O)C1N=Nc1ccc(S(=O)(=O)O)cc1` (stereo unspecified), the “activity change, negative = cytotoxicity” value falls from 25.2% to 24.2%.

First: C=CCCCCCCCCO
Second: CCCOCCC
The “activity change, negative = cytotoxicity” value of the first is lower: -0.876% for the first, 20.7% for the second.

First: O=C(O)C(=O)Cc1c[nH]c2ccccc12
Second: Cc1ccc([N+](=O)[O-])c(N)c1
The “activity change, negative = cytotoxicity” value of the first is higher: 11.5% for the first, -10% for the second.

Going from `O=c1oc2c(O)c(O)cc3c(=O)oc4c(O)c(O)cc1c4c23` to `Cc1ccc(C(C)C)cc1O`, the “activity change, negative = cytotoxicity” value falls from 13.2% to -1.06%.

First: CCCCCCC
Second: OCCN1CCN(CCO)CC1
The “activity change, negative = cytotoxicity” value of the first is lower: 0.332% [at 95 µM] for the first, 11.1% [at 95 µM] for the second.

Going from `Cc1ccc([N+](=O)[O-])cc1Cl` to `CC1=CC(=O)CC(C)(C)C1=O`, the “activity change, negative = cytotoxicity” value rises from 2.1% [at 95 µM] to 5.58% [at 95 µM].

With `C=CC1CO1` (stereo unspecified) the “activity change, negative = cytotoxicity” value was -15.7% [at 95 µM].

In the case of `CCOC(=O)c1ccccc1O`, the Potency is reported as “inactive”.
With `C=O` the Potency was “inactive”.
For `CS(=O)(=O)c1ccc([C@@H](O)[C@@H](CF)NC(=O)C(Cl)Cl)cc1`, the Potency was 4.03 µM (active).
For `COc1ccc2nc(NC(=O)Nc3ccccc3)sc2c1`, the Potency was 18.8 µM (active).

In the case of `COc1ccccc1OCC(O)COC(N)=O` (stereo unspecified), the “activity change, negative = cytotoxicity” value is reported as 12.7% [at 31.4 µM].
